PubChem BioAssay (EPA / NIEHS)
Inconclusive results are not listed. Activity calls are given as the source filed them. How the source made its calls, unless noted: active means hit-call score of the fitted dose curve at least 0.9, where 1 is the maximum; inactive means score below 0.9.

Experiments:
[1] = CCTE_Shafer_MEA_dev_correlation_coefficient_mean: CCTE's Neural Network Formation Assay for Mean Correlation Coefficient, Shafer Lab (AID 2284093)
Outline: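 Rat cortical cultures, 1.5 x 10^5 cells/well, dosed from day 0 for 12 days. Spontaneous spikes recorded DIV 5/7/9/12; electrode-pair correlation coefficients averaged, AUC taken. Fit in loss direction vs DMSO.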

[2] = UKN2_HCS_IMR90_neural_migration: University of Konstanz (UKN) Leist Lab Neural Crest Cell Migration Assay in human induced IMR90 Pluripotent Stem Cells (UKN2) (AID 2284204); details: actives raise or lower the signal
Outline: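 Stopper-exclusion migration (cMINC), human iPSC-derived neural crest cells; N2-S + EGF/FGF; compound added 24 h post-stopper removal, 24 h exposure. Readout: calcein-AM/Hoechst 30 min, HCS fluorescence imaging; bidirectional fitting, DMSO baseline.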

[3] = UKN4_HCS_LUHMES_neurite_outgrowth: University of Konstanz (UKN) Leist Lab Neurite Outgrowth Assay in human LUHMES cells (UKN4) (AID 2284206); details: actives raise or lower the signal
Outline: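 Read-out: calcein-AM neurite area by high-content fluorescence imaging, with Hoechst H-33342 viability counterstain, after 24 h chemical exposure of day-2 differentiated LUHMES cells. Activity fitted bidirectionally against DMSO baseline.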

[4] = IUF_NPC1b_proliferation_BrdU_72hr: Leibniz Research Institute for Environmental Medicine (IUF) 72-hour Neural Progenitor Cell Bromodeoxyuridine (BrdU) Proliferation Assay (NPC1b) (AID 2284207)
Outline: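 Luminescent BrdU ELISA measured DNA synthesis during the last 16 h of a 72 h exposure of primary human neural progenitor spheres grown with EGF and FGF. Signal was fitted relative to DMSO controls.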

[5] = IUF_NPC1a_proliferation_area_72hr: Leibniz Research Institute for Environmental Medicine (IUF) 72-hour Neural Progenitor Cell Proliferation Area Assay (NPC1a) (AID 2284208)
Outline: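 Proliferation is scored as sphere area gain in primary human fetal neural progenitors treated for 72 h in EGF/FGF-containing medium. Viability, LDH and BrdU readouts come from the same wells.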

[6] = IUF_NPC1_viability_72hr: Viability Assessment at 72 hours in the Leibniz Research Institute for Environmental Medicine (IUF) Neural Progenitor Cell Proliferation Assay (NPC1) (AID 2284209)
Outline: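 Alamar blue fluorescence (RFU) after 72 h exposure, normalized to DMSO baseline. hNPC spheres from GW 16-19 fetal cortex, single sphere per well in growth-factor medium; no compound renewal.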

[7] = CCTE_Mundy_HCI_Cortical_Synap_Neur_Matur_NeuriteSpotCountPerNeuriteLength: CCTE's Synaptogenesis and Neurite Maturation Assay in rat cortical cells for Neurite Spot Count per Neurite Length, Mundy Lab (AID 2284210)
Outline: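 Read-out: synaptophysin puncta counted along MAP2-stained neurites, normalised to neurite length, by automated high-content imaging. Rat cortical cells; AraC DIV 5; chemical dosing DIV 7; termination DIV 12. DMSO baseline.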

[8] = CCTE_Mundy_HCI_Cortical_NOG_NeuriteLength: CCTE's Neurite Outgrowth Assay in rat cortical cells for Neurite Length, Mundy Lab (AID 2284213);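 further: neurites imaged about 48 to 50 h after chemical exposure began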
Outline: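 First, rat primary cortical cells were plated and, 2 h later, given test chemical as a 1/10 dilution. Finally, βIII-tubulin immunostaining enabled automated imaging of neurite length.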

[9] = CCTE_Mundy_HCI_Cortical_Synap_Neur_Matur_NeuriteSpotCountPerNeuron: CCTE's Synaptogenesis and Neurite Maturation Assay in rat cortical cells for Neurite Spot Count per Neuron Count, Mundy Lab (AID 2284215)
Outline: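 Synapse density is scored as synaptophysin spots along neurites per neuron in fixed rat cortical neurons, measured at DIV 12 after chemical dosing at DIV 7. DMSO is the negative control and activity baseline.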

[10] = CCTE_Mundy_HCI_hN2_NOG_NeuriteCount: CCTE's Neurite Outgrowth Assay in human hN2 cells for Neurite Count, Mundy Lab (AID 2284219; active means hit-call score of the fitted dose curve at least 0.9, where 1 is the maximum)
Outline: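 In this morphology assay, hNP1-derived neurons received test chemical 2 h post-plating and were fixed two days later in warm paraformaldehyde/sucrose containing Hoechst 33342. Neurites, labelled by rabbit anti-βIII-tubulin (1:800) and Alexa Fluor-488 (1:500), were counted automatically.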

[11] = CCTE_Mundy_HCI_hN2_NOG_NeuriteLength: CCTE's Neurite Outgrowth Assay in human hN2 cells for Neurite Length, Mundy Lab (AID 2284220; active means hit-call score of the fitted dose curve at least 0.9, where 1 is the maximum)
Outline: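 Read-out is neurite length from high-content imaging of βIII-tubulin/Alexa Fluor-488-labelled neurons, referenced to DMSO controls.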

[12] = CCTE_Mundy_HCI_hN2_NOG_NeuronCount: CCTE's Neurite Outgrowth Assay in human hN2 cells for Neuron Count, Mundy Lab (AID 2284221; active means hit-call score of the fitted dose curve at least 0.9, where 1 is the maximum)
Outline: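 Read-out is the number of betaIII-tubulin-positive neurons imaged by automated high-content analysis, with DMSO as negative control.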

[13] = CCTE_Mundy_HCI_Cortical_Synap_Neur_Matur_CellBodySpotCount: CCTE's Synaptogenesis and Neurite Maturation Assay in rat cortical cells for Cell Body Spot Count, Mundy Lab (AID 2284223)
Outline: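 Synapse number at neuronal cell bodies was quantified as synaptophysin puncta per neuron in rat cortical cultures exposed from DIV 7 to DIV 12. Values were normalised to DMSO.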

[14] = UKN4_HCS_LUHMES_cell_viability: Viability Assessment in the University of Konstanz (UKN) Leist Lab Neurite Outgrowth Assay in human LUHMES cells (UKN4) (AID 2284232)
Outline: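 Day-2 differentiated LUHMES, 30000 cells/well, dosed ~30 min–2 h post-seeding; 24 h treatment incl. staining; Hoechst H-33342 + calcein-AM at 23.5 h; HCS imaging; DMSO-normalized, bidirectional fit.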

[15] = UKN2_HCS_IMR90_cell_viability: Viability Assessment in the University of Konstanz (UKN) Leist Lab Neural Crest Cell Migration Assay in human induced IMR90 Pluripotent Stem Cells (UKN2) (AID 2284233);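 further: cells exposed to compound for 24 h after a 24 h migration phase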
Outline: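 Viability read as calcein-AM fluorescence by high-content imaging, Hoechst co-stain, 30 min. Human iPSC (IMR90) neural crest cells had migrated 24 h into stopper-defined gaps before 24 h chemical exposure. Fitted bidirectionally relative to DMSO.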

[16] = CCTE_Mundy_HCI_Cortical_NOG_NeuronCount: CCTE's Neurite Outgrowth Assay in rat cortical cells for Neuron Count, Mundy Lab (AID 2284236; active means hit-call score of the fitted dose curve at least 0.9, where 1 is the maximum;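 further: neurons counted by imaging betaIII-tubulin and Hoechst stained cortical cells; cells exposed to compound for about 48 hours before fixation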)
Outline: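 Read-out: neuron number by high-content imaging of betaIII-tubulin (Alexa Fluor-488) and Hoechst-labelled rat primary cortical cells.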

[17] = CCTE_Mundy_HCI_hNP1_Casp3_7: CCTE's Caspase-Glo 3/7 Assay in human neuroprogenitor cells for Apoptosis, Mundy Lab (AID 2284240)
Outline: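 Luminescent caspase-3/7 readout, 26.5 h post-dose, in human neural progenitor cells from WA09 embryonic stem cells. Cells grew 40–44 h at 37 °C, 5% CO2 before chemical addition. Activity analysed as signal increase over DMSO baseline.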

[18] = CCTE_Mundy_HCI_Cortical_Synap_Neur_Matur_NeuronCount: CCTE's Synaptogenesis and Neurite Maturation Assay in rat cortical cells for Neuron Count, Mundy Lab (AID 2284242; active means hit-call score of the fitted dose curve at least 0.9, where 1 is the maximum)
Outline: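 Rat cortical cultures; AraC DIV 5; chemical dosing + media change DIV 7 to DIV 12 (288.33 h readout). Fix, Hoechst, anti-MAP2/anti-synaptophysin immunostain; HCI neuron count vs DMSO baseline.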

[19] = IUF_NPC2c_oligodendrocyte_migration_120hr: Leibniz Research Institute for Environmental Medicine (IUF) 120-hour Neural Progenitor Cell Migration Assay for Oligodendrocyte Migration (NPC2c) (AID 2284297);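 further: O4-positive oligodendrocyte migration distance divided by radial glia migration distance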
Outline: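 Primary hNPC spheres migrating on extracellular matrix, exposed five days to a 7-point dilution series with solvent control. Oligodendrocyte migration was scored by high-content imaging of O4 immunostaining and expressed relative to radial glia distance.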

[20] = IUF_NPC2a_radial_glia_migration_120hr: Leibniz Research Institute for Environmental Medicine (IUF) 120-hour Neural Progenitor Cell Migration Assay for Radial Glia Migration (NPC2a) (AID 2284298)
Outline: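 In this multiplexed test, fetal hNPC spheres migrate radially on poly-D-lysine/laminin in N2 medium (37C, 5% CO2, pH 7.2-7.6) under continuous compound exposure over five days. Migration is scored at 120 h from automated Hoechst nuclear imaging.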

[21] = IUF_NPC2a_radial_glia_migration_72hr: Leibniz Research Institute for Environmental Medicine (IUF) 72-hour Neural Progenitor Cell Migration Assay for Radial Glia Migration (NPC2a) (AID 2284299)
Outline: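 Readout: mean of four manual brightfield measurements of radial glia migration distance (um) at 72 h. hNPC spheres (0.3 mm) exposed to 7 compound concentrations plus solvent control on PDL/laminin, 37C, 5% CO2; activity fitted relative to DMSO.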

[22] = IUF_NPC3_neuronal_differentiation_120hr: Leibniz Research Institute for Environmental Medicine (IUF) 120-hour Neuronal Differentiation Assay (NPC3) (AID 2284301)
Outline: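 hNPC spheres, PDL/laminin, DMEM/F12 3:1 + 1% N2, 37C, 5% CO2; 7 concentrations + solvent control, 5 d exposure, half-change day 3. Fix 120 h; TUBB3/Hoechst ICC, CNN neuron calling; % neurons vs nuclei, DMSO-normalized.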

[23] = IUF_NPC4_neurite_length_120hr: Leibniz Research Institute for Environmental Medicine (IUF) 120-hour Neuronal Morphology Assay for Neurite Length (NPC4) (AID 2284302)
Outline: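 hNPC spheres (0.3 mm, fetal brain GW 16-19) on PDL/laminin, DMEM:F12 3:1 + 1% N2, 37C 5% CO2; 7 concs + solvent control, day 0-5, half medium change d3; fix 120 h, TUBB3 ICC, mean neurite length um vs DMSO.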

[24] = IUF_NPC5_oligodendrocyte_differentiation_120hr: Leibniz Research Institute for Environmental Medicine (IUF) 120-hour Oligodendrocyte Differentiation Assay (NPC5) (AID 2284304; active means hit-call score of the fitted dose curve at least 0.9, where 1 is the maximum;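 further: primary human fetal neural progenitor spheres plated to migrate and differentiate; share of O4-positive cells among Hoechst nuclei found by CNN image analysis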)
Outline: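 Human primary NPC neurospheres migrating and differentiating on laminin for 120 h under continuous compound exposure (serial dilution, solvent control). Endpoint: percent O4+ oligodendrocytes among Hoechst nuclei, detected by CNN image analysis, with DMSO as negative control.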

[25] = IUF_NPC2-5_cytotoxicity_72hr: Cytotoxicity Assessment at 72 hours in the Leibniz Research Institute for Environmental Medicine (IUF) Neural Progenitor Cell Migration and Differentiation Assay for Cytotoxicity (NPC2-5) (AID 2284306; active means hit-call score of the fitted dose curve at least 0.9, where 1 is the maximum;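 further: LDH release into supernatant measured by resorufin fluorescence marking membrane damage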)
Outline: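 hNPC spheres (0.3 mm), PDL/laminin, DMEM/F12 3:1 + 1% N2; cpd from d0, 7 concs + SC, DMSO max 0.1%; half-medium refresh d3. Readout: supernatant LDH via resorufin fluorescence (RFU), 72 h; gain-of-signal fit.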

[26] = IUF_NPC2-5_cytotoxicity_120hr: Cytotoxicity Assessment at 120 hours in the Leibniz Research Institute for Environmental Medicine (IUF) Neural Progenitor Cell Migration and Differentiation Assay (NPC2-5) (AID 2284307; active means hit-call score of the fitted dose curve at least 0.9, where 1 is the maximum;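 further: LDH released into supernatant as membrane damage marker via resorufin fluorescence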)
Outline: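 Fluorescence (RFU) from LDH-driven resazurin reduction in medium supernatants measured loss of membrane integrity after 120 h of compound exposure of differentiating primary human neural progenitor spheres on an extracellular matrix.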

[27] = IUF_NPC2-5_cell_number_120hr: Cell Number Assessment at 120 hours in the Leibniz Research Institute for Environmental Medicine (IUF) Neural Progenitor Cell Migration and Differentiation Assay (NPC2-5) (AID 2284308);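 further: count of Hoechst-stained nuclei in migration zone around plated human neural progenitor spheres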
Outline: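 Cell number is taken as all Hoechst-positive nuclei detected in the area into which cells migrate out of the sphere, scored at 120 h and referenced to DMSO solvent control, which was kept at no more than 0.1%.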

[28] = IUF_NPC2-5_viability_120hr: Viability Assessment at 120 hours in the Leibniz Research Institute for Environmental Medicine (IUF) Neural Progenitor Cell Migration and Differentiation Assay (NPC2-5) (AID 2284312)
Outline: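 Human fetal neural progenitor spheres (0.3 mm) plated on poly-D-lysine/laminin in N2 differentiation medium, exposed 120 h with half-medium refresh at day 3. Viability by alamar blue resazurin fluorescence; 7 concentrations, DMSO max 0.1%.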

[29] = IUF_NPC1_cytotoxicity_72hr: Cytotoxicity Assessment at 72 hours in the Leibniz Research Institute for Environmental Medicine (IUF) Neural Progenitor Cell Proliferation Assay (NPC1) (AID 2284332; active means hit-call score of the fitted dose curve at least 0.9, where 1 is the maximum;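 further: rising LDH signal means more cytotoxicity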)
Outline: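 LDH in supernatant, resazurin→resorufin fluorescence (RFU), 72 h exposure, no re-dosing. Cells: primary hNPC spheres, one per well, EGF+FGF medium, 37C/5% CO2, pH 7.2-7.6. Fit: positive direction vs baseline and dynamic range.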

Measured: AC50

C[C@@H]1C[C@H]2[C@@H]3CCC4=CC(=O)C=C[C@]4(C)[C@@]3(F)[C@@H](O)C[C@]2(C)[C@@]1(O)C(=O)CO
active: [4] 90.1 nM | [8] 21100 nM | [26] 24 nM
inactive: [1] | [2] | [3] | [5] | [6] | [7] | [9] | [10] | [11] | [12] | [13] | [14] | [15] | [16] | [17] | [18] | [19] | [20] | [21] | [22] | [23] | [24] | [25] | [27] | [28] | [29]
